BoNT-F LC inh – BoNT/F light chain protease inhibitors, primary screen, biochemical, flow cytometry, MLPCN library | 360,000 tested, 0.22% active | Botulinum neurotoxin type F light chain protease (Clostridium botulinum) | Multiplex microsphere protease cleavage assay | inhibition, % at 10 µM; in the data active = inhibition above about 35%, passing the limit was not always enough; inconclusive = no clear call, values can overlap the other calls; also: plate controls were buffer without enzyme for full effect and enzyme alone for no effect
Anthrax LF prot – Bacillus anthracis LF protease inhibitors, primary screen, biochemical, multiplex microsphere, MLPCN library; Lethal factor (Bacillus anthracis), P15917; multiplex microsphere protease cleavage assay; inhibition, % at 10 µM; 360,000 tested, 0.12% active; AID 588501, 2011; also: plate controls were buffer without enzyme for full effect and enzyme alone for no effect
3CLpro inhibitor – SARS-CoV 3CLpro protease inhibitors, primary screen, biochemical, quenched FRET | recombinant SARS-CoV 3CLpro, quenched FRET peptide cleavage | inhibition, % at 6 µM | 290,000 tested, 0.14% active; in the data active = inhibition above about 12%
Bead autofluor – counter-screen for toxin protease inhibitors: compound fluorescence; compound autofluorescence counterscreen, microsphere flow cytometry; active compounds read high; fluorescence intensity (concentration not given with the values); 360,000 tested, 3.1% active; AID 624483; in the data active = fluorescence intensity above about 16000; inconclusive = no clear call, values can overlap the other calls
BoNT A protease – BoNT/A light chain protease inhibitors, primary screen, biochemical, flow cytometry, MLPCN library. multiplex microsphere protease substrate cleavage. inhibition, % at 10 µM. 360,000 tested, 0.17% active. AID 588499, 2011; also: plate controls were buffer without enzyme for full effect and enzyme alone for no effect
The depositor's hits bear a star; ? = inconclusive; . = no result given. An excerpt weighted towards active compounds, which were near 3.5% of everything screened. Rule as the data show it, unless noted: active = inhibition above about 30%; inconclusive = no clear call, values can overlap the other calls; inactive = below that.

SMILES	BoNT-F LC inh	Anthrax LF prot	3CLpro inhibitor	Bead autofluor	BoNT A protease
COc1cc2c(cc1O)C(CSC)Cc1cc3c(cc1N(C)CC2)OCO3 (centres undefined)	3.5	-6.7	.	2777	0.2
Cc1ccc(-c2csc(=S)n2CC(=O)OCC(=O)NCc2ccco2)cc1	2.2	-1.4	0.9	9278	1.2
COC(=O)c1cc(C(=O)Nc2ccc(C)cn2)cc([N+](=O)[O-])c1	-2.2	1.7	-1.2	22666*	?
CN(C)/C=C1\C(=O)N(c2ccc(Cl)cc2)CS1(=O)=O	-1.9	-1.3	0.2	23839*	-1.4
COC(=O)CC1SCCNC1=O (centres undefined)	-1.2	0.8	-1.8	20974*	-1.4
COc1ccc2c(c1)C1(Nc3ccccc3-c3nc4ccccc4n31)C(=O)N2C (centres undefined)	-2.7	-1.1	-1.5	2641	0.1
CCCC(=O)Nc1c2c(nn1-c1ccc(F)cc1)CS(=O)(=O)C2	-31.6	-7.6	-2.7	2958	-2.3
CSc1nc(C)cc(OCCNS(=O)(=O)c2ccc(C)cc2)n1	-7.3	-6.6	-2.1	17261*	-5.5
CC(=O)N1CCc2cc(S(=O)(=O)NC(CC(C)C)C(=O)N3CCn4c3nc3ccccc34)ccc21 (centres undefined)	-1.5	1.1	4.5	21252*	0.9
O=C(Nc1cnc2sccn2c1=O)c1ccc(Cl)cc1Cl	2.0	-0.2	-3.5	22211*	0.2
O=C(Nc1nnc(-c2ccncc2)s1)C1CCCO1 (centres undefined)	-2.9	-4.6	-2.6	16579*	-1.4
CCc1c(C#N)c(N)nc(SCC(=O)OCc2ccccc2)c1C#N	-6.3	-6.5	3.0	17979*	-3.1
O=CN(/C=C1\Sc2ccccc2C1=O)Cc1ccccc1	3.2	1.2	2.1	22692*	1.7
O=C(COc1ccc2c(c1)OCO2)Nc1ccccc1C(F)(F)F	-3.0	-1.2	3.5	2319	-0.4
Cc1cc(C)n(CC(O)COc2ccccc2)n1 (centres undefined)	8.5	0.4	-2.8	9794	0.7
COc1ccccc1NS(=O)(=O)c1ccc(C)c(C(=O)N2CCN(c3ccc(O)cc3)CC2)c1	-10.9	-6.8	.	4026	-0.9
O=C(CCCSc1ccc(Cl)cc1)Nc1ccccc1O	-3.2	4.4	2.0	4191	2.8
COc1cccc(C2=NO[C@@H]3C(=O)N(Cc4ccccc4)C(=O)[C@H]23)c1OC	-8.0	-6.1	4.7	8668	-0.4
CCNc1nc(Oc2ccc(C(=O)OC)cc2)nc(N(C)C)n1	0.7	1.6	2.7	2738	0.1
COc1ccc(C)cc1S(=O)(=O)NC1CCCCC1C (centres undefined)	4.1	3.9	1.1	3200	0.8
O=C(/C=C/c1ccc(-c2ccccc2)o1)c1ccccc1	13.7	31.3*	6.1	2583	63.0*
CSc1nncn1/N=C/c1ccccc1F	-5.5	-1.4	-8.0	23258*	?
Cc1cc(C(=O)CSc2nnc(-c3ccccc3F)o2)c(C)n1Cc1cccs1	-0.2	-1.3	3.6	20558*	-0.5
C=CCN(c1ccccc1OC)S(=O)(=O)c1cccc(C(=O)NCC(c2ccc(OC)cc2)N2CCCC2)c1 (centres undefined)	-1.0	-8.6	.	23106*	-3.5
COc1ccc(C2=NOC(C)(c3nnc(Cc4ccccc4)o3)C2)cc1 (centres undefined)	6.8	12.3	.	3111	0.0
SMILES	BoNT-F LC inh	Anthrax LF prot	3CLpro inhibitor	Bead autofluor	BoNT A protease
Cc1ccc(-n2c(C)cc(/C=N/NC(=O)c3ccncc3)c2C)c(C)c1	-1.3	-4.0	2.9	22871*	0.4
O=CNCCCc1nc2ccccc2n1Cc1cccc2ccccc12	2.4	-16.5	-1.8	20866*	?
Cc1ccc(-n2c(C)cc(/C=N/NC(=O)c3ccncc3)c2C)cc1C	-7.3	-5.1	0.6	4461	-1.3
CC(=O)Nc1cc(-c2nn(C)c(=O)c3ccccc23)ccc1N1CCCCC1	3.2	-2.2	3.1	16582*	-0.2
COC(=O)c1cc(NC2c3ncccc3C(=O)N2Cc2ccccc2)cc(C(=O)OC)c1 (centres undefined)	-1.7	2.3	-1.7	16375*	0.7
Nc1nnc(SCC(=O)N2CCN(c3cccc(Cl)c3)CC2)n1-c1ccccc1	-2.6	-2.6	4.7	23616*	-0.3
C=CCc1cccc2cc(C(=O)NC(C)(C)C)c(=O)oc12	-9.5	-0.7	1.7	2128	0.0
COc1ccc(C2NC(=O)C(C)S2)cc1 (centres undefined)	-8.8	-3.5	5.3	24997*	-4.6
C=C1C2C[C@@]3([C@@H]1O)[C@@H](C[C@@H]2O)[C@@]12C4[C@@H]3C[C@@H]1[C@@](C)(CC[C@@H]2O)CN4CC	5.2	1.6	.	4631	-0.1
O=C(O)c1ccccc1C(=O)Nc1c(-c2ccccc2)nc2ccccn12	.	.	4.6	.	.
CCOC(=O)C(C)Sc1ncnc2nc[nH]c12 (centres undefined)	-2.7	-2.9	2.7	24038*	?
O=C(CCCN1C(=O)c2ccccc2C1=O)NCc1cccnc1	-2.6	-4.2	-5.0	22861*	-0.8
COc1ccc(S(=O)(=O)NCc2cccnc2)cc1OC	-6.4	-0.6	-2.9	3965	1.5
CC(=O)c1sc(-c2ccccc2)nc1C	-3.1	1.3	0.8	4340	0.4
CCC1(CC)C(=O)NC(=O)NC1=Nc1ccccc1	-0.1	-0.4	1.6	1967	-0.4
OC(c1ccccc1)(c1ccccc1)C1CCN(CCCOc2ccccc2Cl)CC1	-6.4	4.3	.	6133	-0.2
O=S(=O)(Nc1ccc(Cc2ccncc2)cc1)c1ccc(Cl)c(Cl)c1	1.5	-3.6	8.4	16421*	0.3
Cc1ccc2nc(C(O)C(O)c3nc4ccc(C)cc4[nH]3)[nH]c2c1 (centres undefined)	-0.8	10.3	0.1	6535	2.1
c1ccc(Oc2cnc3ccccc3n2)cc1	0.9	-1.4	-1.8	23310*	1.0
O=C(CCCc1nc(-c2ccccc2)no1)NCc1cccnc1	-8.3	-0.1	1.5	24495*	?
O=[N+]([O-])c1ccc(NN=Cc2ccccc2O)nc1	-3.0	4.0	.	3804	-0.5
CN(C)CC(NC(=O)c1cccc(S(=O)(=O)Nc2ccc3c(c2)OCO3)c1)c1ccccc1 (centres undefined)	8.8	-3.2	.	?	3.9
Cc1ccc(C(=O)N2CCN(c3ccc(N4CCOCC4)nn3)CC2)cc1	7.9	-3.3	.	4117	4.5
Cc1cccc(C)c1NC(=O)Cn1nnc(-c2ccc(N3CCOCC3)cc2)n1	-2.9	-1.7	2.5	20925*	-1.7
Cc1noc(C)c1C(=O)OCC(=O)c1cc(C)n(Cc2ccccc2Cl)c1C	-4.3	-17.2	1.3	22970*	-2.0
COc1cc(NC(=O)c2ccc(F)cc2)ccc1NC(=O)c1cc2ccccc2o1	.	.	-5.7	.	.
